# In the supplement of paper PMC8728848:
# The sample as a whole holds a higher share of the strongest signals than the screen did.
# B1: Banana lectin (Musa acuminata) (protein)
# chain: MNGAIKVGAHGGNGGSAFDMGPAYRIISVKIFSGDVVDGVDVTFTYYGKTETRHYGGSGGTPHEIVLQEGEYLVGMAGEVANYHGAVVLGKLGFSTNKKAYGPFGNTGGTPFSLPIAAGKISGFFGRGGKFLDAIGVYLEPLEHHHHHH
# Tests used:
# Assay in all cases: glycan array binding signal (z-score within array); higher = stronger binding
# Conditions in all cases: glycan notation: IUPAC condensed, linker removed; mutation: W10H
# [1] = target: Fuc(a1-2)Gal(b1-3)GalNAc(b1-3)Gal(a1-4)Gal(b1-4)Glc
# Summary of the method: (§1)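 The binding signal is a Z-score computed within each array and averaged over linkers. Arrays of the same protein sequence at different concentrations or buffers were also averaged together. Data originate from 3228 arrays in the Consortium for Functional Glycomics database, kept only where the protein sequence was available.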
# [2] = target: Fuc(a1-2)Gal(b1-3)[Fuc(a1-4)]GlcNAc
# Summary of the method: as §1
# [3] = target: Fuc(a1-2)Gal(b1-4)[Fuc(a1-3)]GlcNAc(b1-3)Gal(b1-4)[Fuc(a1-3)]GlcNAc(b1-3)Gal(b1-4)[Fuc(a1-3)]GlcNAc
# Summary of the method: as §1
# [4] = target: Fuc(a1-2)Gal(b1-4)[Fuc(a1-3)]GlcNAc(b1-3)[Neu5Ac(a2-6)Gal(b1-4)GlcNAc(b1-6)]Gal(b1-4)Glc
# Summary of the method: as §1
# [5] = target: Fuc(a1-2)[Gal(a1-3)]Gal(b1-3)GlcNAc(b1-3)GalNAc
# Summary of the method: as §1
# [6] = target: Fuc(a1-2)[Gal(a1-3)]Gal(b1-3)GlcNAc(b1-6)GalNAc
# Summary of the method: as §1
# [7] = target: Fuc(a1-2)[Gal(a1-3)]Gal(b1-4)GlcNAc(b1-2)Man
# Summary of the method: as §1
# [8] = target: Fuc(a1-2)[Gal(a1-3)]Gal(b1-4)GlcNAc(b1-3)[Fuc(a1-2)[Gal(a1-3)]Gal(b1-4)GlcNAc(b1-6)]GalNAc
# Summary of the method: as §1
# [9] = target: Fuc(a1-2)[GalNAc(a1-3)]Gal(b1-3)GalNAc(b1-3)Gal(a1-4)Gal(b1-4)Glc
# Summary of the method: as §1
# [10] = target: Fuc(a1-3)[Gal(b1-4)]GlcNAc(b1-2)Man(a1-3)[Fuc(a1-3)[Gal(b1-4)]GlcNAc(b1-2)Man(a1-6)]Man(b1-4)GlcNAc(b1-4)[Fuc(a1-6)]GlcNAc
# Summary of the method: as §1
# [11] = target: Fuc(a1-3)[Gal(b1-4)]GlcNAc(b1-3)Gal(b1-4)[Fuc(a1-3)]GlcNAc
# Summary of the method: as §1
# [12] = target: Fuc(a1-3)[Gal(b1-4)]GlcNAc(b1-3)GalNAc
# Summary of the method: as §1
# [13] = target: Fuc(a1-3)[GalNAc(b1-4)]GlcNAc6S
# Summary of the method: as §1
# Gal(a1-2)Gal = target: Gal(a1-2)Gal
# Summary of the method: as §1
# Gal(a1-3)Gal(b1-3)GlcNAc = target: Gal(a1-3)Gal(b1-3)GlcNAc
# Summary of the method: as §1
# Gal(a1-4)Gal(b1-4)Glc = target: Gal(a1-4)Gal(b1-4)Glc
# Summary of the method: as §1
# [14] = target: Gal(a1-4)Gal(b1-4)GlcNAc(b1-3)Gal(b1-4)Glc
# Summary of the method: as §1
# Gal(b1-2)Gal = target: Gal(b1-2)Gal
# Summary of the method: as §1
# Gal(b1-3)Gal = target: Gal(b1-3)Gal
# Summary of the method: as §1
# Gal(b1-3)GlcNAc(b1-2)Man = target: Gal(b1-3)GlcNAc(b1-2)Man
# Summary of the method: as §1
# [15] = target: Gal(b1-3)GlcNAc(b1-3)Gal(b1-4)[Fuc(a1-3)]GlcNAc
# Summary of the method: as §1
# [16] = target: Gal(b1-3)[GlcNAc(b1-6)]GalNAc
# Summary of the method: as §1
# [17] = target: Gal(b1-4)GlcNAc(b1-2)Man(a1-3)[Gal(b1-4)GlcNAc(b1-2)Man(a1-6)]Man(b1-4)GlcNAc(b1-4)GlcNAc
# Summary of the method: as §1
# [18] = target: Gal(b1-4)GlcNAc(b1-2)[Gal(b1-4)GlcNAc(b1-4)]Man(a1-3)[GlcNAc(b1-4)][Gal(b1-4)GlcNAc(b1-2)[Gal(b1-4)GlcNAc(b1-6)]Man(a1-6)]Man(b1-4)GlcNAc(b1-4)GlcNAc
# Summary of the method: as §1
# [19] = target: Gal(b1-4)GlcNAc(b1-2)[Gal(b1-4)GlcNAc(b1-6)]Man(a1-6)[Gal(b1-4)GlcNAc(b1-2)Man(a1-3)]Man(b1-4)GlcNAc(b1-4)[Fuc(a1-6)]GlcNAc
# Summary of the method: as §1
# [20] = target: Gal(b1-4)GlcNAc(b1-2)[Gal(b1-4)GlcNAc(b1-6)]Man(a1-6)[GlcNAc(b1-4)][Gal(b1-4)GlcNAc(b1-2)Man(a1-3)]Man(b1-4)GlcNAc(b1-4)GlcNAc
# Summary of the method: as §1
# [21] = target: Gal(b1-4)GlcNAc(b1-3)Gal(b1-4)GlcNAc(b1-2)[Gal(b1-4)GlcNAc(b1-3)Gal(b1-4)GlcNAc(b1-6)]Man(a1-6)[Gal(b1-4)GlcNAc(b1-3)Gal(b1-4)GlcNAc(b1-2)Man(a1-3)]Man(b1-4)GlcNAc(b1-4)GlcNAc
# Summary of the method: as §1
# [22] = target: Gal(b1-4)GlcNAc(b1-3)Gal(b1-4)GlcNAc(b1-6)[Gal(b1-3)]GalNAc
# Summary of the method: as §1
# [23] = target: Gal(b1-4)GlcNAc(b1-3)[Fuc(a1-3)GlcNAc(b1-6)]Gal(b1-4)Glc
# Summary of the method: as §1
# [24] = target: Gal(b1-4)GlcNAc(b1-6)GalNAc
# Summary of the method: as §1
# Gal6S(b1-3)GlcNAc6S = target: Gal6S(b1-3)GlcNAc6S
# Summary of the method: as §1
# Gal6S(b1-4)Glc = target: Gal6S(b1-4)Glc
# Summary of the method: as §1
# Gal6S(b1-4)GlcNAc = target: Gal6S(b1-4)GlcNAc
# Summary of the method: as §1
# GalNAc(a1-3)Gal = target: GalNAc(a1-3)Gal
# Summary of the method: as §1
# GalNAc3S(b1-4)GlcNAc3S = target: GalNAc3S(b1-4)GlcNAc3S
# Summary of the method: as §1
# [25] = target: GlcA3S(b1-3)Gal(b1-4)GlcNAc(b1-3)Gal(b1-4)Glc
# Summary of the method: as §1
# [26] = target: Man(a1-2)Man(a1-2)Man(a1-6)[Man(a1-3)]Man
# Summary of the method: as §1
# [27] = target: Man(a1-2)Man(a1-3)[Man(a1-2)Man(a1-6)]Man
# Summary of the method: as §1
# [28] = target: Man(a1-2)Man(a1-3)[Man(a1-2)Man(a1-6)]Man(a1-6)[Man(a1-2)Man(a1-2)Man(a1-3)]Man
# Summary of the method: as §1
# [29] = target: Man(a1-2)Man(a1-3)[Man(a1-2)Man(a1-6)]Man(a1-6)[Man(a1-2)Man(a1-2)Man(a1-3)]Man(b1-4)GlcNAc(b1-4)GlcNAc
# Summary of the method: as §1
# [30] = target: Man(a1-2)Man(a1-3)[Man(a1-6)]Man(a1-6)[Man(a1-2)Man(a1-3)]Man(b1-4)GlcNAc(b1-4)GlcNAc
# Summary of the method: as §1
# [31] = target: Man(a1-2)Man(a1-6)[Man(a1-3)]Man(a1-6)[Man(a1-2)Man(a1-2)Man(a1-3)]Man
# Summary of the method: as §1
# [32] = target: Man(a1-2)Man(a1-6)[Man(a1-3)]Man(a1-6)[Man(a1-2)Man(a1-2)Man(a1-3)]Man(b1-4)GlcNAc(b1-4)GlcNAc
# Summary of the method: as §1
# Man(a1-3)[Man(a1-6)]Man = target: Man(a1-3)[Man(a1-6)]Man
# Summary of the method: as §1
# [33] = target: Man(a1-3)[Man(a1-6)]Man(a1-6)[Man(a1-2)Man(a1-3)]Man(b1-4)GlcNAc(b1-4)GlcNAc
# Summary of the method: as §1
# [34] = target: Man(a1-3)[Man(a1-6)]Man(a1-6)[Man(a1-3)]Man(b1-4)GlcNAc(b1-4)GlcNAc
# Summary of the method: as §1
# [35] = target: Man(a1-3)[Man(a1-6)]Man(b1-4)GlcNAc(b1-4)GlcNAc
# Summary of the method: as §1
# [36] = target: Neu5Ac(a2-3)Gal(b1-3)GalNAc(b1-3)Gal(a1-4)Gal(b1-4)Glc
# Summary of the method: as §1
# [37] = target: Neu5Ac(a2-3)Gal(b1-3)GalNAc(b1-4)Gal(b1-4)Glc
# Summary of the method: as §1
# [38] = target: Neu5Ac(a2-3)Gal(b1-3)GlcNAc(b1-2)Man(a1-3)[GlcNAc(b1-4)][Neu5Ac(a2-3)Gal(b1-3)GlcNAc(b1-2)Man(a1-6)]Man(b1-4)GlcNAc(b1-4)GlcNAc
# Summary of the method: as §1
# [39] = target: Neu5Ac(a2-3)Gal(b1-3)GlcNAc(b1-3)GalNAc
# Summary of the method: as §1
# Neu5Ac(a2-3)Gal(b1-4)Glc = target: Neu5Ac(a2-3)Gal(b1-4)Glc
# Summary of the method: as §1
# [40] = target: Neu5Ac(a2-3)Gal(b1-4)[Fuc(a1-3)]GlcNAc6S
# Summary of the method: as §1
# [41] = target: Neu5Ac(a2-6)Gal(b1-4)GlcNAc(b1-3)Gal(b1-4)GlcNAc(b1-3)Gal(b1-4)GlcNAc
# Summary of the method: as §1
# [42] = target: Neu5Ac(a2-8)Neu5Ac(a2-3)[GalNAc(b1-4)]Gal(b1-4)Glc
# Summary of the method: as §1
# [43] = target: Neu5Ac(a2-8)Neu5Ac(a2-8)Neu5Ac(a2-8)Neu5Ac(a2-3)[GalNAc(b1-4)]Gal(b1-4)Glc
# Summary of the method: as §1
# [44] = target: Neu5Gc(b2-6)Gal(b1-4)GlcNAc
# Summary of the method: as §1
binder,measurement,setting,value
B1,glycan array binding signal (z-score),[1],-0.164
same,glycan array binding signal (z-score),[2],-0.188
same,glycan array binding signal (z-score),[3],-0.169
same,glycan array binding signal (z-score),[4],-0.189
same,glycan array binding signal (z-score),[5],-0.17
same,glycan array binding signal (z-score),[6],-0.147
same,glycan array binding signal (z-score),[7],-0.169
same,glycan array binding signal (z-score),[8],-0.183
same,glycan array binding signal (z-score),[9],-0.156
same,glycan array binding signal (z-score),[10],-0.148
same,glycan array binding signal (z-score),[11],-0.146
same,glycan array binding signal (z-score),[12],-0.16
same,glycan array binding signal (z-score),[13],-0.194
same,glycan array binding signal (z-score),Gal(a1-2)Gal,-0.177
same,glycan array binding signal (z-score),Gal(a1-3)Gal(b1-3)GlcNAc,-0.171
same,glycan array binding signal (z-score),Gal(a1-4)Gal(b1-4)Glc,-0.169
same,glycan array binding signal (z-score),[14],-0.141
same,glycan array binding signal (z-score),Gal(b1-2)Gal,-0.172
same,glycan array binding signal (z-score),Gal(b1-3)Gal,-0.168
same,glycan array binding signal (z-score),Gal(b1-3)GlcNAc(b1-2)Man,-0.145
same,glycan array binding signal (z-score),[15],-0.174
same,glycan array binding signal (z-score),[16],-0.157
same,glycan array binding signal (z-score),[17],-0.187
same,glycan array binding signal (z-score),[18],-0.175
same,glycan array binding signal (z-score),[19],-0.143
same,glycan array binding signal (z-score),[20],-0.204
same,glycan array binding signal (z-score),[21],-0.113
same,glycan array binding signal (z-score),[22],-0.088
same,glycan array binding signal (z-score),[23],-0.141
same,glycan array binding signal (z-score),[24],-0.163
same,glycan array binding signal (z-score),Gal6S(b1-3)GlcNAc6S,-0.174
same,glycan array binding signal (z-score),Gal6S(b1-4)Glc,-0.156
same,glycan array binding signal (z-score),Gal6S(b1-4)GlcNAc,-0.124
same,glycan array binding signal (z-score),GalNAc(a1-3)Gal,-0.158
same,glycan array binding signal (z-score),GalNAc3S(b1-4)GlcNAc3S,-0.165
same,glycan array binding signal (z-score),[25],-0.164
same,glycan array binding signal (z-score),[26],7.33
same,glycan array binding signal (z-score),[27],2.86
same,glycan array binding signal (z-score),[28],6.5
same,glycan array binding signal (z-score),[29],2.96
same,glycan array binding signal (z-score),[30],9.34
same,glycan array binding signal (z-score),[31],5.18
same,glycan array binding signal (z-score),[32],6.56
same,glycan array binding signal (z-score),Man(a1-3)[Man(a1-6)]Man,2.82
same,glycan array binding signal (z-score),[33],13.5
same,glycan array binding signal (z-score),[34],3.07
same,glycan array binding signal (z-score),[35],6.6
same,glycan array binding signal (z-score),[36],-0.167
same,glycan array binding signal (z-score),[37],-0.186
same,glycan array binding signal (z-score),[38],-0.163
same,glycan array binding signal (z-score),[39],-0.169
same,glycan array binding signal (z-score),Neu5Ac(a2-3)Gal(b1-4)Glc,-0.159
same,glycan array binding signal (z-score),[40],-0.176
same,glycan array binding signal (z-score),[41],-0.171
same,glycan array binding signal (z-score),[42],-0.146
same,glycan array binding signal (z-score),[43],-0.153
same,glycan array binding signal (z-score),[44],-0.185
